The values below come from ChEMBL document CHEMBL4513216, “Probing the Open Global Health Chemical Diversity Library for Multistage-Active Starting Points for Next-Generation Antimalarials” (ACS Infect Dis, 2020).

Out of some 69,000 compounds screened, about 8,600 (12%) showed an effect of 50% or more. The sample holds strong results, similar compounds and a random draw of the others, so the mix is not that of the screen.

This experiment deals with Plasmodium berghei. The experiment in a line: Screen against P. berghei liver stage (PbLuc), transformed with Luciferase, at 10uM. It counts as functional, HepG2. The settings on record: tested at 10 uM.
For `COCCN(Cc1cccc(O)c1)CC1CC1`, the INHIBITION worked out at 45.2%.

With `Cc1nc(CN2CCN(Cc3nccn3C)CC2)no1`, the INHIBITION is reported as 33.7%.

As to `N#CC1(C(=O)N2C[C@H](Nc3ccnc(N)n3)[C@@H](C3CC3)C2)CCOCC1`, the INHIBITION came to 26.9%.

Consider `NC(=O)CC1c2cccnc2C(=O)N1Cc1ccccc1` (stereo unspecified), for which the INHIBITION was -16.4%.

On to `Cc1ccc(C2CCCCCN2C(=O)Nc2cn[nH]c2)o1` (stereo unspecified), for which the INHIBITION was -22.05%.

For `CC(C)CCN1C2(CCN(C(=O)N(C)C)C2)c2ccccc2S1(=O)=O` (stereo unspecified), the INHIBITION came out at 6.55%.

Take `COc1cc(Cl)c(NC(=O)c2cc3c([nH]c2=O)CCCC3=O)cc1OC`: the INHIBITION was 43.6%.

As for `Cc1cccc(NC(=O)N2CCCn3cnc(CN4CCCC4)c3C2)c1`, the INHIBITION turned out to be 15.1%.

With `CC(C)Oc1ncccc1CNC(=O)N1CCSCC1`, the INHIBITION is 9.14%.

In the case of `Cc1ccc(NC2(C(=O)NCc3c(C)n[nH]c3C)CCCC2)cc1`, the INHIBITION is listed as 11.6%.

Consider `O=C(NC1CCCC1)c1ccc(COCC(F)(F)F)o1`, for which the INHIBITION was determined as 31.6%.

Take `O=C(NCCC1CCCCO1)c1cc(COc2ccccc2F)[nH]n1` (stereo unspecified): the INHIBITION is 25.4%.

`COc1ccc(CN(C)Cc2ccnc(C3CCCO3)n2)cc1` (stereo unspecified): the INHIBITION was 21.95%.

In the case of `CCS(=O)(=O)N1CCO[C@H]2[C@H](Oc3ncccc3F)CC[C@@H]21`, the INHIBITION is on record as 17.4%.

In the case of `Cc1ccc(C(=O)N(C)CC(=O)NCC(F)(F)F)cn1`, the INHIBITION was found to be 42%.

Regarding `CS(=O)(=O)N1C[C@@H]2COC[C@@H](CC(=O)N3CCCCO3)[C@@H]2C1`, the INHIBITION amounted to 28.2%.

Take `O=S(=O)(c1cccnc1)N1CCN(CCn2ccnc2)CC1`: the INHIBITION was determined as -0.113%.

Take `CN(C)CCCN(C)C1CCN(c2cccc(-c3cscn3)c2)CC1`: the INHIBITION was 52.2%.

As to `CC(NC(=O)c1cccs1)C(=O)NS(=O)(=O)c1cccc(C#N)c1` (stereo unspecified), the INHIBITION turned out to be 49.9%.

With `CN(C)S(=O)(=O)N1CC[C@H]2OCC[C@@]2(COc2cccnc2)C1`, the INHIBITION was determined as 33%.

In the case of `CN(C)C(=O)C1CCC2(CCN(C(=O)Nc3ccc(F)cc3)CC2)O1` (stereo unspecified), the INHIBITION was 31.2%.

Take `COc1cc(-c2nc(N)n[nH]2)cc(OC)c1OC`: the INHIBITION is 20.4%.

Consider `Cc1cnc(N)c(C(=O)C2CCN(C(=O)c3ccccc3F)CC2)c1`, for which the INHIBITION was 56.9%.

Take `CC(C(N)=O)n1nc(-c2cccs2)cc(N)c1=O` (stereo unspecified): the INHIBITION is given as 17.4%.

On to `N#Cc1cccc(CS(=O)(=O)NC(Cc2ccccc2)C(N)=O)c1` (stereo unspecified), for which the INHIBITION was 58.1%.

Take `Cc1cn2c(n1)CCC(NC(=O)CCC1CC1)C2` (stereo unspecified): the INHIBITION was 26.9%.

Consider `CCC(C)NC(=O)c1nnn(-c2ccc(Br)cc2)n1` (stereo unspecified), for which the INHIBITION is -10.6%.

On to `Cc1cccc(C(=O)N2CCN(c3ccc(-n4cccc4)nn3)CC2)c1`, for which the INHIBITION was 51.5%.

Turning to `Cc1noc(C)c1C(=O)N1C[C@@H]2CC[C@H]1CN(c1cnccn1)C2`, the INHIBITION is recorded as -39.2%.

`Cc1ccc(NC(=O)Nc2c[nH]c(=O)[nH]c2=O)c(C)c1`: the INHIBITION was 50.8%.

Turning to `CCOCCN1CCN(CCC(=O)N2CCCCC2)CC1C` (stereo unspecified), the INHIBITION is on record as -10.1%.

On to `CC(C)Cc1cc(NC(=O)c2ccccc2)n(C)n1`, for which the INHIBITION is reported as 10%.

In the case of `O=C(O)c1cc(-c2cccs2)nc2c(Br)cnn12`, the INHIBITION turned out to be 15.9%.

For `COCCN1CCN(C(C)c2nc(C3CC3)no2)CC1` (stereo unspecified), the INHIBITION is reported as 28.6%.

In the case of `CC(C)n1c(=O)c2sccc2n(CC(=O)Nc2ccccc2)c1=O`, the INHIBITION was found to be 52.4%.

Regarding `CCn1[nH]c(C)c2c(C(F)(F)C(F)(F)F)cc(=O)nc1-2`, the INHIBITION was 50.5%.

In the case of `Cc1nc[nH]c1CN(Cc1ccc(F)cc1)C1CC(C)(C)NC(C)(C)C1`, the INHIBITION is 42.4%.

In the case of `COc1ccccc1CC(C)CC(=O)O` (stereo unspecified), the INHIBITION is reported as 29.3%.

In the case of `CN1CCCCCC1C(=O)N1CCCN(c2ccccc2)CC1` (stereo unspecified), the INHIBITION is given as 45.6%.

`Cc1ccnc(C2CN(Cc3ccc(-c4ccccc4C(=O)O)o3)C2)n1`: the INHIBITION is recorded as 14.35%.

`Cc1ccnc(NC(=O)c2ccc(-n3ncc(C#N)c3N)cc2)c1`: the INHIBITION stood at 68.8%.

For `CNc1cc2c(nn1)CCN(C(=O)c1cc(C)no1)C2`, the INHIBITION is recorded as -65.3%.

As for `CN1[C@@H](C(=O)NCC2CC2)C[C@@H]2CN(Cc3ccsc3)C[C@@H]21`, the INHIBITION was -9.74%.

Turning to `CSc1nc(N)c2c(n1)N=C1COC(=O)C1C2c1cccc(Cl)c1` (stereo unspecified), the INHIBITION stood at 15.9%.

Consider `CN1CCC(Oc2ccc(-n3ccnc3-c3ccncc3)cc2)CC1`, for which the INHIBITION was found to be 49.4%.

As for `CC(C)c1cc(O)nc(C2CCCN2C(=O)C2CC2)n1` (stereo unspecified), the INHIBITION was -9.32%.

For `O=C(CCN1CCOC1=O)N(Cc1ccncc1)CC1CCCO1` (stereo unspecified), the INHIBITION was 15.7%.

Regarding `CC(C)N(C)CC(=O)NCCc1nc(C(F)(F)F)cs1`, the INHIBITION is given as -48.9%.

Take `COc1cc(N2CCCC(c3nccn3Cc3ccncc3)C2)ncn1` (stereo unspecified): the INHIBITION is on record as 54.7%.

On to `COCCn1cnnc1CN(C)c1nc(N)ncc1C`, for which the INHIBITION was found to be 0.897%.

On to `CCc1nnc(CN(C)C2CCCN(Cc3noc(C4CC4)n3)C2)o1` (stereo unspecified), for which the INHIBITION was 27.8%.

In the case of `CCC(C)CNC(=O)[C@@H]1CCCN1c1nccc(Nc2ccccc2)n1` (stereo partly specified), the INHIBITION worked out at 13.5%.

`Cc1ccc(C(=O)NCCn2nc(-n3cncn3)ccc2=O)c(C)c1`: the INHIBITION worked out at 16.5%.

For the compound `Cc1ccc(C(=O)N2CCC3(CCCC3)CC2)c(=O)[nH]1`, the INHIBITION came to 37.1%.

For the compound `CCc1c(C(=O)NC2CCS(=O)(=O)C2)cnn1-c1ccc(C)cc1` (stereo unspecified), the INHIBITION is reported as -17%.

As for `COc1ccc(Cl)cc1C(=O)NCCNc1cnccn1`, the INHIBITION is recorded as -21.8%.
